The record followed here is PubChem BioAssay (Tox21).

Test [1] concerns the target Retinoic acid receptor RXR-alpha (Homo sapiens) (UniProt P19793). Kind of test: qHTS assay to identify small molecule agonists of the RXR signaling pathway (AID 1159527; calls by dose curve; further: nearly all actives have a fitted effect of over 35% in size; further: potency means the concentration at half of the fitted maximal effect). Summed up:
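Cells plated at 2,000/well, rested 5 hr at 37 C, pin-dosed with DMSO compound solutions, incubated 16 hr, then loaded with B/G FRET substrate for 2 hr at RT before dual-emission fluorescence reading.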

Test [2] can be described thus: qHTS assay to identify small molecule agonists of the RXR signaling pathway - cell viability counter screen (AID 1159529).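 Further: HEK 293T cells carrying an RXR-alpha UAS beta-lactamase reporter; series mostly up to about 77 µM; nearly all actives have a fitted effect of over 50% in size.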 The essentials:
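Steps: seed RXR-alpha-UAS-bla HEK 293T cells in assay medium containing 2% charcoal-stripped FBS; incubate 5 hr; add compounds in DMSO; incubate 16 hr at 37 C; after the bla read, add CellTiter-Glo and read luminescence at 30 min.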

The nature of test [3]: qHTS assay to identify small molecule antagonists of the retinoid acid receptor (RAR) signaling pathway - cell viability counter screen (AID 1159551). Further: nearly all actives have a fitted effect of over 35% in size. The essentials:
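Measured by luminescent ATP detection, viability reflects C3RL4 cells treated 6 h at 37 C with test chemicals in the presence of 1 uM (final) retinol.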

A short description of test [4]: qHTS assay to identify small molecule antagonists of the retinoic acid receptor (RAR) signaling pathway (AID 1159552; further: nearly all actives have a fitted effect of over 50% in size; further: potency means the concentration at half of the fitted maximal effect). Summed up:
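Retinol at 1 uM final stimulated RARE-luciferase expression in C3RL4 cells exposed to test compounds for 6 hr at 37 C. Reduced luminescence, read 30 min after detection reagent, indicated pathway antagonism.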

Test [5] is described as follows: qHTS assay to identify small molecule agonists of the retinoic acid receptor (RAR) signaling pathway (AID 1159553). Further: potency means the concentration at half of the fitted maximal effect. Summed up: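 6 hr compound exposure (DMSO vehicle) of overnight-plated C3RL4 RARE-luc cells at 37 C; luminescence quantified after 30 min RT with luciferase reagent.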
Test [6] can be described thus: qHTS assay to identify small molecule antagonists of the estrogen related receptor (ERR) signaling pathway from Tox21 library - cell viability counter screen (AID 1224834). Further: nearly all actives have a fitted effect of over 30% in size. The essentials:
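Seeded ERR cells were rested 6 h at 37 C/5% CO2 before compounds, positive and negative controls or DMSO were added. Incubation continued for 17.5 h, and viability was then quantified by CellTiter-Fluor fluorescence.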

For test [7], the target named is Luciferin 4-monooxygenase (Photinus pyralis) (UniProt P08659). Kind of test: qHTS assay to identify small molecule inhibitors of firefly luciferase (AID 1224835). Further: nearly all actives have a fitted effect of over 25% in size. Further: potency means the concentration at half of the fitted maximal effect. On activity change, negative = inhibition: series mostly up to about 120 µM. Summed up:
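Quantitative HTS format; KM concentrations of both substrates. Purified P. pyralis FLuc activity quantified from luminescence images.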

Test [8] can be described thus: qHTS assay to identify small molecule agonists of the constitutive androstane receptor (CAR) signaling pathway - cell viability counter screen (AID 1224836). Further: series mostly up to about 92 µM; nearly all actives have a fitted effect of over 45% in size. Summed up: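 Cells were seeded and incubated 4 hrs. Compounds were added across 15 concentrations together with PK11195 at 0.75 uM final. Plates were incubated 23 hrs at 37 C. CellTiter-Fluor was added and fluorescence measured.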

Test [9] is described as follows: qHTS assay to identify small molecule antagonists of the constitutive androstane receptor (CAR) signaling pathway - cell viability counter screen (AID 1224837). Further: series mostly up to about 92 µM; nearly all actives have a fitted effect of over 45% in size. The essentials: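 To flag cytotoxic false antagonists, HepG2 hCAR/CYP2B6-2.2kb cells were treated 23 hr with 15-concentration compound series and 50 nM CITCO at 37 C/5% CO2; CellTiter-Fluor fluorescence was the measured end point.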

Test [10] addresses Nuclear receptor subfamily 1 group I member 3 (Homo sapiens) (UniProt Q14994). Description: qHTS assay to identify small molecule antagonists of the constitutive androstane receptor (CAR) signaling pathway (AID 1224838).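 Further: HepG2 cells stably expressing hCAR with CYP2B6 luciferase reporter stimulated by CITCO; nearly all actives have a fitted effect of over 40% in size.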 Further: potency means the concentration at half of the fitted maximal effect. Summed up: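 Human hepatoma HepG2 cells expressing hCAR and a CYP2B6 promoter (2.2 kb) luciferase construct; compound titration (15 points) with 50 nM CITCO final, 24 h at 37 C/5% CO2; luminescence via ONE-Glo after 30 min at room temperature.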

Test [11] shares this target. Description: qHTS assay to identify small molecule agonists of the constitutive androstane receptor (CAR) signaling pathway (AID 1224839).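 Further: HepG2 cells stably carrying human CAR and a CYP2B6 luciferase reporter; series mostly up to about 92 µM; nearly all actives have a fitted effect of over 15% in size.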 Summed up:
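Cells were plated and incubated 4 hrs, then dosed with compounds at 15 concentrations. PK11195 was added to 0.75 uM final. After 24 hrs at 37 C, luciferase luminescence was measured.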

Test [12] can be described thus: qHTS assay to identify small molecule antagonists of the estrogen related receptor signaling pathway with the pleiotropic PPARgamma coactivator (PGC) from Tox21 10K library - cell viability counter screen (AID 1224840; active means well fitted cell-killing curve with a large enough effect in the repeat runs, not every such curve was filed as active; further: nearly all actives have a fitted effect of over 40% in size). The essentials:
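Seeded PGC/ERR cells (2,000/well, 6 h, 37 C/5% CO2) get compound by pin tool; 17.5 h incubation at 37 C; CellTiter-Fluor added, 30 min, fluorescence measured.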

Test [13] is described as follows: qHTS assay to identify small molecule antagonists of the estrogen related receptor (ERR) signaling pathway - cell viability counter screen (AID 1224818). Further: series mostly up to about 46 µM. The essentials:
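Compounds dissolved in DMSO were applied to ERR cells seeded at 2,000 per well 6 h earlier. Cell viability followed 17.5 h later via 30-min CellTiter-Fluor fluorescence.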

A short description of test [14]: qHTS assay to identify small molecule antagonists of the estrogen related receptor signaling pathway with the pleiotropic PPARgamma coactivator (PGC) cell viability counter screen (AID 1224822; further: series mostly up to about 46 µM). Summed up:
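Counter screen for cell viability: PGC/ERR cells, 6 h pre-incubation after plating, 17.5 h compound exposure at 37 C, fluorescence from CellTiter-Fluor after 30 min.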

Test [15] can be described thus: qHTS assay to identify small molecule antagonists of the estrogen related receptor signaling pathway with the pleiotropic PPARgamma coactivator (PGC) from Tox21 10K library (AID 1224841; call rule not given here; further: series mostly up to about 92 µM; actives are mostly falling curves and most rising ones were filed inactive; nearly all actives have a fitted effect of over 50% in size). Summed up: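 Test chemicals dissolved in DMSO were applied to pre-incubated (6 h) PGC/ERR cells at 2,000 cells/well for an 18 h, 37 C treatment; reporter luminescence was then read using One-Glo.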

A short description of test [16]: qHTS assay to identify small molecule agonists of the estrogen related receptor signaling pathway with the pleiotropic PPARgamma coactivator (PGC) from Tox21 10K library (AID 1224842). Further: nearly all actives have a fitted effect of over 15% in size. The essentials:
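PGC/ERR reporter cells (NTP line) were seeded 2,000 per well, rested 6 h at 37 C/5% CO2, then pin-dosed with compounds in DMSO for 18 h at 37 C; luciferase read by One-Glo luminescence after 30 min at room temperature.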

Results filed as inconclusive are left out. Unmarked numbers belong to inactive results. Activity calls are given as the source filed them. Unless noted, the call rests on the fitted dose curve; in most records, active means well fitted curve in the direction sought with a large enough effect in the repeat runs; inconclusive means weak or mixed curves; inactive means no such curve, though single readings can be large; an effect the other way counts as inactive or inconclusive.
On the % scale 0 is the no-effect control and ±100 the full control effect.

Retinoic acid receptor RXR-alpha (Homo sapiens), sequence (P19793 whole entry, looked up): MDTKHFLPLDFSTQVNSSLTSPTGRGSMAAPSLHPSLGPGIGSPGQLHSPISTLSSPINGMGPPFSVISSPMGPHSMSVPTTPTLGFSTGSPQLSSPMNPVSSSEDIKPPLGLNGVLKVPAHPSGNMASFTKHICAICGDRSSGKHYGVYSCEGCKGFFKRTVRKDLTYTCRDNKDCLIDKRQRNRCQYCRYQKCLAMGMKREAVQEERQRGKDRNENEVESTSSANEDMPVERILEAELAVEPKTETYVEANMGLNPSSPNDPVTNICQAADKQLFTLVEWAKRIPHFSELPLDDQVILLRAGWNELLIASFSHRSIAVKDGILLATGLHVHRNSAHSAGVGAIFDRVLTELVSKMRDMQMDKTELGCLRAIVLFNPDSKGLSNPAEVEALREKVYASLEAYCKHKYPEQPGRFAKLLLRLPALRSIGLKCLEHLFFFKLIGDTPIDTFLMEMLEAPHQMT
Luciferin 4-monooxygenase (Photinus pyralis), sequence (P08659 whole entry, looked up): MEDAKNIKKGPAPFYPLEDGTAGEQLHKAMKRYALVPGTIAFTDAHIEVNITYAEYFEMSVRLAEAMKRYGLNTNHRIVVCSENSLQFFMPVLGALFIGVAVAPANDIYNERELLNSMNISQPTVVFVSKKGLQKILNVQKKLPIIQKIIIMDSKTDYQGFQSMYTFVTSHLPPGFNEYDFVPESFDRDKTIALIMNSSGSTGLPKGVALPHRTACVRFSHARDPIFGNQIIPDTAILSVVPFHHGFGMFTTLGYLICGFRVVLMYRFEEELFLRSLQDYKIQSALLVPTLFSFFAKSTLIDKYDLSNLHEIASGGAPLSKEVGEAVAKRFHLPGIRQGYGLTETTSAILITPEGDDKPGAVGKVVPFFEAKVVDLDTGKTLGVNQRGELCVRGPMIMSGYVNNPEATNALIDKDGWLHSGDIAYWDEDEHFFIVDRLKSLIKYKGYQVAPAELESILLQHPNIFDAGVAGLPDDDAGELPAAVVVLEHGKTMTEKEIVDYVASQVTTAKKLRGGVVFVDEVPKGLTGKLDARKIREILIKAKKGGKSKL
Nuclear receptor subfamily 1 group I member 3 (Homo sapiens), sequence (Q14994 whole entry, looked up): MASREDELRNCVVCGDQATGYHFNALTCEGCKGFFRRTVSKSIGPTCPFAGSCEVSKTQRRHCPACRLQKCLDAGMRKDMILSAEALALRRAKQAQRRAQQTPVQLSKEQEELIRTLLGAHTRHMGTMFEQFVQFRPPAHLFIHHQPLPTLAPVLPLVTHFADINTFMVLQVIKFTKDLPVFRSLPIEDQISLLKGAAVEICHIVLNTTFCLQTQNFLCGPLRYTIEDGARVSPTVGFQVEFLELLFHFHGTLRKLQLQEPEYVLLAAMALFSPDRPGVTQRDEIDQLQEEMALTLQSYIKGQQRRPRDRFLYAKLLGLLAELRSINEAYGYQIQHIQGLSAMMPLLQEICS

Turning to `Nc1ccc(S(=O)(=O)NCc2ccccc2)cc1`, the Potency result in test [1], in test [2], in test [3], in [4], in test [5] and in [6] was “inactive” throughout. Also, the Potency result in [7], in [8], in [9], in [10], in test [11] and in [12] was “inactive” each time.
Consider `CCCCCCCCCCCCCCN(C)C`, for which the activation in test [1] was 7.58% [at 15.8 µM]; in test [11], -0.414% [at 19 µM]. The activity change, negative = cytotoxicity in test [2] was 0.892% [at 15.8 µM]; in test [3], 0.962% [at 19 µM]; in test [9], -1.86% [at 19 µM]. Further, the activity, negative = inhibition in test [4] was -4.35% [at 19 µM]; in test [10] it was 21.5% [at 19 µM]. The Potency entry in test [5] was “inactive”. The viability change, negative = cytotoxic in test [6] was -1.07% [at 19 µM]; in test [8], 5.26% [at 19 µM]; in test [12] it was -1.6% [at 19 µM]. The activity change, negative = inhibition in [7] was -3.07% [at 23.6 µM].
As for `O=C(O)CO`, the Potency entry in [1], in test [2], in [3], in test [4], in test [5] and in test [6] was “inactive” in each case. Moreover, the Potency result in [7], in test [8], in [9], in test [10], in [11] and in [12] was “inactive” each time.
On to `Cc1ccc(N(CC2=NCCN2)c2cccc(O)c2)cc1`, for which the Potency entry in test [1], in test [2], in [3], in [4], in test [5] and in test [7] was “inactive” in each case. Besides, the Potency entry in [9], in test [10], in test [11] and in test [12] was “inactive” in each case. Moreover, the result in test [13] and in [14] was inactive.
Consider `Cc1ccccc1S(N)(=O)=O`, for which the Potency entry in test [1], in [2], in [3], in test [4], in test [5] and in test [6] was “inactive” each time. Moreover, the Potency entry in test [7], in test [8], in test [9], in [10], in [11] and in test [12] was “inactive” throughout.
In the case of `CCNc1nc(N)nc(Cl)n1`, the Potency in test [1] is 5.49 µM (active); in test [4] it was 21.7 µM (active); in [10], 24.3 µM (active). For the same compound, the Potency entry in test [2], in test [3], in test [5], in test [6], in test [7] and in test [8] was “inactive” each time. For the same compound, the Potency result in test [9], in [11], in test [15] and in test [16] was “inactive” each time.
`COC(CC(C)CCCC(C)(C)O)OC` (stereo not drawn): the Potency result in test [1], in test [2], in [3], in [4], in test [5] and in test [6] was “inactive” throughout. In addition, the Potency result in test [7], in [8], in [9], in [10], in [11] and in test [12] was “inactive” each time.
With `COc1cc(S(=O)(=O)Nc2ccccc2)c(OC)cc1N`, the Potency result in test [1], in [2], in test [3], in test [4], in test [5] and in [6] was “inactive” each time. Also, the Potency result in test [7], in test [8], in test [9] and in [10] was “inactive” throughout.
With `CCCCCCC(CO)CCCC` (stereo not drawn), the Potency entry in test [1], in test [2], in test [3], in test [4], in [5] and in test [6] was “inactive” throughout. The Potency result in [7], in [8], in test [9], in test [10], in test [11] and in test [12] was “inactive” in each case.
With `CC(C)(C)C(O)/C=C/c1ccc2c(c1)OCO2` (stereo not drawn), the Potency result in test [1], in test [2], in test [3], in test [4], in test [6] and in test [8] was “inactive” each time. Also, the Potency result in test [9], in test [10] and in [12] was “inactive” in each case. The Potency in test [5] was 29.8 µM (active); in test [7] it was 24.5 µM (active).
